In the supplement of paper PMC6658780:
Structures can show the parent of a compound that is named as a salt. ± gives the standard deviation of the averaged measurements.

System: Escherichia coli ATCC BAA-2469
Assay: percent growth inhibition of drug + antibiotic vs DMSO control; higher = more growth inhibition
Procedure: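 Prestwick drugs tested at 20 uM and 7 uM with an antibiotic at 0.125x MIC (16 mg/L when MIC >128 mg/L) against E. coli ATCC BAA-2469 (NDM-1) in CAMHB, 384-well plates, duplicate runs. Percent growth inhibition was computed from OD600 (24 h minus 0 h) relative to DMSO wells. Drug + DMSO-only wells are also given. […]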

[1] = antibiotic (0.125x MIC): ciprofloxacin, 7 µM
[2] = antibiotic (0.125x MIC): ciprofloxacin, 20 µM
[3] = antibiotic (0.125x MIC): gentamicin, 7 µM
[4] = antibiotic (0.125x MIC): gentamicin, 20 µM
[5] = antibiotic (0.125x MIC): meropenem, 7 µM
[6] = antibiotic (0.125x MIC): meropenem, 20 µM

SMILES | percent growth inhibition [1] [%] | percent growth inhibition [2] [%] | percent growth inhibition [3] [%] | percent growth inhibition [4] [%] | percent growth inhibition [5] [%] | percent growth inhibition [6] [%]
O=c1[nH]c(=O)n([C@H]2C[C@H](O)[C@@H](CO)O2)cc1C(F)(F)F [Trifluridine] | 4.99 ± 6.6 | 25.5 ± 3.5 | 6.11 ± 0.34 |  |  | 
O=C1NCCN1c1ncc([N+](=O)[O-])s1 [Niridazole] | 45 ± 5.1 | 86.8 ± 14 | 30.939 ± 0.024 | 99.9 ± 3.3 | 42.4 ± 9.2 | 85.3 ± 15
O=C(N[C@H](CO)[C@H](O)c1ccc([N+](=O)[O-])cc1)C(Cl)Cl [Chloramphenicol] | 18.4 ± 4.5 | 92.4 ± 9.2 | 38.6 ± 9.3 | 102 ± 3.6 | 40.2 ± 7 | 89.3 ± 10
CC(=O)OC[C@H]1O[C@@H]([S-])[C@H](OC(C)=O)[C@@H](OC(C)=O)[C@@H]1OC(C)=O.CCP(CC)CC.[Au+] [Auranofin] | 9.1 ± 0.77 | 19.5 ± 6.6 |  |  | 7.8 ± 5.3 | 19.3 ± 14
O=C1OCCN1/N=C/c1ccc([N+](=O)[O-])o1 [Furazolidone] |  | 102 ± 2.7 |  | 113 ± 20 |  | 113 ± 20
CO[C@H]1/C=C/O[C@@]2(C)Oc3c(C)c(O)c4c(O)c(c5c(nc6cc(C)ccn65)c4c3C2=O)NC(=O)/C(C)=C\C=C\[C@H](C)[C@H](O)[C@@H](C)[C@@H](O)[C@@H](C)[C@H](OC(C)=O)[C@@H]1C [Rifaximin] |  | 99.44 ± 0.47 | 68.8 ± 13 |  | 94.7 ± 4.2 | 99 ± 1.7
CO[C@H]1/C=C/O[C@@]2(C)Oc3c(C)c(O)c4c(O)c(c(/C=N/N5CCN(C6CCCC6)CC5)c(O)c4c3C2=O)NC(=O)/C(C)=C\C=C\[C@H](C)[C@H](O)[C@@H](C)[C@@H](O)[C@@H](C)[C@H](OC(C)=O)[C@@H]1C [Rifapentine] |  | 99.9 ± 4.6 |  |  |  | 96.3 ± 5.3
O=C1CN(/N=C/c2ccc([N+](=O)[O-])o2)C(=O)N1 [Nitrofurantoin] |  |  | 6.28 ± 5.3 |  | 2.1 ± 2.9 | 
Oc1c(Cl)cc(Cl)c2cccnc12 [Chloroxine] |  |  | 40 ± 13 | 112 ± 19 |  | 
N[C@@H]1CCCCN(c2c(F)cc3c(=O)c(C(=O)O)cn(C4CC4)c3c2Cl)C1 [Besifloxacin hydrochloride] |  |  | 6.28 ± 5.6 |  | 2.23 ± 6.8 | 
COc1ccccc1OCC(O)CO (stereo unspecified) [Guaifenesin] |  |  | 2.34 ± 2.3 |  | -4.21 ± 1.2 | 
Cc1cc(/C=C/c2ccc3cc(N(C)C)ccc3[n+]2C)c(C)n1-c1ccccc1 [Pyrvinium pamoate] |  |  | 13.6 ± 14 |  | 11.6 ± 17 | 18 ± 14
CS(=O)(=O)c1ccc([C@@H](O)[C@@H](CO)NC(=O)C(Cl)Cl)cc1 [Thiamphenicol] |  |  |  |  | 7.39 ± 2.1 | 30.4 ± 14
